HTR5A inv ctr – HTR5A inverse agonism, opioid heterodimer counter-screen | P47898 | HTR5A cell line, luminescence | inhibition, % at 9.3 µM | hit rate 0.083% among 340,000; in the data active = inhibition mostly above about 23%, no sharp cut-off; inactive = mostly below about 18%;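 also: 0% = cells with DMSO and 100% = no-cell wells with DMSO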
Target sequence (P47898 whole entry, looked up): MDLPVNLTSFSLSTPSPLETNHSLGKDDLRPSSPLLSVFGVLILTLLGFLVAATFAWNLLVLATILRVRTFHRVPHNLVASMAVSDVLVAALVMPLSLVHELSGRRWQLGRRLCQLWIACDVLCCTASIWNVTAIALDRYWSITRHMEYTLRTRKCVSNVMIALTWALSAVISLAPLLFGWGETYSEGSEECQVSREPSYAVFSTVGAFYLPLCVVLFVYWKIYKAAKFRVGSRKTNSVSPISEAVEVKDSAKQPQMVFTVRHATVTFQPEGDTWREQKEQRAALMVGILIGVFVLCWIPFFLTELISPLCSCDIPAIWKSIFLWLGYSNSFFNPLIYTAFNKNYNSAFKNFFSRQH
OPRM1-OPRD1 ag – OPRM1-OPRD1 heterodimerization agonism; P35372+P41143; cells, luminescence; activation, % at 9.3 µM; hit rate 0.3% among 340,000; in the data active = activation above about 18%;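 also: 0% = vehicle-treated cells and 100% = reference agonist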
HTR5A ag – activates human HTR5A in OPRM1-OPRD1 agonist counter-screen | P47898 | HTR5A agonist assay, luminescence, cell-based | activation, % at 9.3 µM | hit rate 0.61% among 340,000 | AID 504692; in the data active = activation mostly above about 9.5%, no sharp cut-off; inactive = mostly below about 7.6%;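 also: 0% = cells with vehicle only and 100% = reference agonist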
m5-HT2A agonist – activates the mouse 5-HT2A serotonin receptor. P35363. CHO-K1 mHTR2A beta-arrestin complementation, luminescence; percent of 30 µM serotonin response. activation, % at 7.6 µM. hit rate 0.66% among 360,000. AID 624169;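 active = activation above a run cutoff, the mean activation of all tested compounds plus 3 SD, cut at about 14% in these data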;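 also: 0% = plate median of compound wells and 100% = 30 µM serotonin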
MOR-DOR inv ag – inverse agonists of human mu-delta opioid receptor heterodimerization; inhibition, % at 9.3 µM; AID 504357; cell-based MOR-DOR heterodimer luminescence, inverse agonism; hit rate 0.21% among 340,000; P35372+P41143; in the data active = inhibition above about 22%, passing the limit was not always enough;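 also: 0% = cells with DMSO and 100% = wells without cells with DMSO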
MOR ag counter – activates human mu opioid receptor in HTR2A counterscreen. shares compounds with m5-HT2A agonist. activation, % at 9.3 µM. U2OS OPRM1 beta-arrestin PathHunter, luminescence; DMSO 0%, DAMGO 9.3 µM 100%. hit rate 5.3% among 2,300. AID 624380;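 active = mean activation above the mean of DMSO-only wells plus 3 SD, cut at about 0.5% in these data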
HTR2A ag conf – mouse HTR2A agonism confirmed; activation, % at 7.6 µM; shares compounds with m5-HT2A agonist; hit rate 19% among 2,300; CHO-K1 PathHunter beta-arrestin recruitment, luminescence; DMSO 0%, 30 µM serotonin 100%;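 active = mean activation across triplicates above the hit threshold derived in the original primary screen, cut at about 15% in these data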
* = called active by the depositor; x = no result given. Rows were chosen to be rich in hits. Some 1.6% of all compounds tested hit in one or more screens of this group.

SMILES	HTR5A inv ctr	OPRM1-OPRD1 ag	HTR5A ag	m5-HT2A agonist	MOR-DOR inv ag	MOR ag counter	HTR2A ag conf
Nc1ccc(C(=O)N/N=C\C=C\c2ccc([N+](=O)[O-])cc2)cc1	-24	11	9	17*	-48	0	4
CCOC(=O)C1CCN(C(=O)CSCc2nc(-c3ccc(OCC)cc3)oc2C)CC1	-13	-2	4	16*	11	0	0
CCOc1ccccc1N1CC(C(=O)NC2CCCCCC2)CC1=O (stereo not drawn)	8	-2	-2	6	9	x	x
C=C1C(=O)OC2C1C(OC(=O)C(C)=CC)CC(=C)C1C(O)C3OC3(C)C21O (stereo not drawn)	0	-2	0	16*	10	0	10
S=C(NCCc1ccccc1)N1CCC2CC1c1c(Cl)cccc12 (stereo not drawn)	x	x	x	-5	x	x	x
CCc1c(O)nc(SCC(=O)Nc2nc3ccccc3s2)n(C2CCCCC2)c1=O	10	-1	0	4	7	x	x
Fc1ccc2[nH]c3c(N4CCc5ccccc5C4)ncnc3c2c1	x	x	x	2	x	x	x
FC(F)(F)c1ccccc1NC(=S)NC1CCN(Cc2ccccc2)CC1	-7	-1	7	17*	3	-1	-5
O=S(=O)(Nc1ccc2oc(-c3ccccc3)nc2c1)c1ccccc1	-13	4	5	15*	-20	0	4
C[C@@H]1CN([C@@H](C)CO)S(=O)(=O)c2ccc(Br)cc2O[C@H]1CN(C)Cc1ccncc1	x	x	x	-3	x	x	x
C(=N\NC1=Nc2cccc3cccc1c23)/c1ccccc1	-19	6	7	-2	-34	x	x
COc1cc(Cl)c(S(=O)(=O)N2CCOCC2)cc1Cl	-13	0	2	15*	-1	0	-4
COc1ccc(NC(=O)CNS(=O)(=O)c2cccs2)cc1	-7	-2	1	24*	12	0	-1
O=C(CCc1nc(-c2ccccc2)no1)NC1CCCCCC1	-4	0	-1	3	-1	x	x
CC(C)C1NC(=S)N(Cc2ccccc2)C1=O (stereo not drawn)	9	-1	-2	-2	9	x	x
Cc1ccc(C(=O)NCCNC(=O)c2ccc(C)o2)o1	-6	-3	0	-4	15	x	x
CCOc1ccccc1NC(=O)CSc1nc2ccccc2nc1N1CCOCC1	1	-1	0	5	3	x	x
COc1ccccc1-c1ccc2c(c1)C(C)(Cc1ccc(Cl)c(Cl)c1)C(=O)N2 (stereo not drawn)	x	x	x	23*	x	-1	-4
C#CCN(C[C@@H]1[C@@H](OC(=O)NCCCCCC)[C@@H](OC(=O)NCCCCCC)Cn2c(=O)ccc(=O)n21)S(=O)(=O)c1ccc(C)cc1	x	x	x	9	x	x	x
CC(C)(C)c1ccc(-n2ncc3c2CCCC3NC(=O)C2(C(N)=O)CC2)cc1 (stereo not drawn)	-19	2	5	1	-11	x	x
Cc1cc(OC(C)C(=O)N(Cc2ccco2)C2CCS(=O)(=O)C2)cc(C)c1Cl (stereo not drawn)	5	-1	-2	17*	7	-1	-1
COc1ccc(CCC(=O)NCc2cn3ccccc3n2)cc1	-18	-2	0	-3	10	x	x
O=C(NCc1ccccn1)C(F)(F)C(F)(F)C(=O)NCc1ccccn1	-20	-1	7	15*	6	0	-3
CCOC(=O)CN1N=C(/C=C/c2ccc(C(C)C)cc2)CCC1=O	-4	2	2	-3	-12	x	x
COc1ccc(S(=O)(=O)N2CCN(c3ccccc3)CC2)cc1	6	-2	-2	1	10	x	x
SMILES	HTR5A inv ctr	OPRM1-OPRD1 ag	HTR5A ag	m5-HT2A agonist	MOR-DOR inv ag	MOR ag counter	HTR2A ag conf
CCOc1ccc(S(=O)(=O)NCCC(=O)NCC2(N3CCCCC3)CCCCC2)cc1	-9	-2	4	0	13	x	x
COc1cccc(CNC(=O)c2nnn(CC(=O)Nc3cccc(C)c3)c2N)c1	-6	-3	0	18*	13	0	-3
CCOC(=O)[C@H](CCc1ccccc1)N[C@@H](C)C(=O)N1[C@H](C(=O)O)C[C@@H]2CCC[C@@H]21	-27	1	8	44*	-7	-1	-1
COc1ccccc1NC(=S)N(CCc1c(C)[nH]c2ccccc12)Cc1cccs1	12	-1	-4	16*	4	-1	-5
Cc1ccc(C)c(NC(=O)CCN2CCOCC2)c1	-20	1	2	20*	-3	0	0
CC(C)Cn1c(=O)c2ccccc2n2c(CCC(=O)NC3CCN(Cc4ccccc4)CC3)nnc12	-19	-1	5	19*	7	-1	6
S=C1NC[C@H](c2ccccc2)N1CC1CCCCC1	-25	7	4	3	-32	x	x
COCCNC(=O)C1(C)Cc2c(-c3ccc4c(c3)OCO4)ccnc2O1 (stereo not drawn)	x	x	x	-4	x	x	x
Cc1ccc(OCCC(=O)OCC(=O)Nc2ccccc2)cc1	-8	-1	0	17*	6	-1	-5
COc1ccc(/C=N/NC(=O)c2cc3c(ccc4ccccc43)o2)cc1OC	-9	1	3	-9	-8	x	x
COc1ccc(/C=N/NC(=O)CCc2nc3ccccc3[nH]2)cc1	4	-3	-4	16*	13	-1	-2
O=C(c1cccc(Cl)c1)N1CCN(S(=O)(=O)c2ccc(Cl)s2)CC1	-16	1	7	16*	-4	0	-3
O=S(=O)(c1ccc(Br)cc1)N1CCCN(Cc2cccc(F)c2)CC1	2	2	-1	7	-12	x	x
COc1cc(CN2CCN(c3ccccc3F)CC2)cc(OC)c1O	-46	5	7	16*	-28	-1	30*
CC(C)CCN(C(=O)CNC(=O)c1ccco1)C(C(=O)NC1CCCCC1)c1cccnc1 (stereo not drawn)	-7	-1	3	4	8	x	x
CCOC(=O)c1ccccc1NC1CC(=O)N(c2ccccc2C)C1=O (stereo not drawn)	5	-2	-2	-1	11	x	x
COC1OC(O)C(NC(=O)C(F)(F)F)CC1O (stereo not drawn)	-14	-3	4	1	15	x	x
CCOc1ccccc1NC(=O)CCN1CCN(S(=O)(=O)c2ccc(Br)cc2)CC1	-11	-2	6	17*	7	0	1
CCOC(=O)C1CCCN(C(=O)CCn2nnnc2CN2CCOCC2)C1 (stereo not drawn)	16	-2	-4	3	12	x	x
Cc1cccc(C)c1NC(=O)CN(C)C(=O)CC1OC(=O)c2ccccc21 (stereo not drawn)	-3	1	1	18*	-5	-1	-1
CCN(CC)CCN(C(=O)c1ccc(CN2CCCCC2)o1)C(C(=O)NC1CCCCC1)c1ccc(F)cc1 (stereo not drawn)	-4	-4	-2	-2	17	x	x
CCOC(=O)[C@]12CCCC=C1N(Cc1cccc3ccccc13)C(=O)[C@H](CC(=O)N1CCC(c3ccccc3)CC1)C2	x	x	x	17*	x	-1	-2
